Activity calls are given as the source filed them. No rule for the calls is given here.
What follows are compounds tested against Pantothenate synthetase (Mycobacterium tuberculosis (strain ATCC 25618 / H37Rv)) (UniProt P9WIL5) (assay: Coupled enzyme confirmation of inhibitors against recombinant Mtb PanC (AID 375;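 also: 0% = full reaction with vehicle and 100% = no enzyme background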)). Conditions: coupled enzyme assay; at 10 µM, hits give high values.
Chain of Pantothenate synthetase (Mycobacterium tuberculosis (strain ATCC 25618 / H37Rv)) (P9WIL5 whole entry, looked up): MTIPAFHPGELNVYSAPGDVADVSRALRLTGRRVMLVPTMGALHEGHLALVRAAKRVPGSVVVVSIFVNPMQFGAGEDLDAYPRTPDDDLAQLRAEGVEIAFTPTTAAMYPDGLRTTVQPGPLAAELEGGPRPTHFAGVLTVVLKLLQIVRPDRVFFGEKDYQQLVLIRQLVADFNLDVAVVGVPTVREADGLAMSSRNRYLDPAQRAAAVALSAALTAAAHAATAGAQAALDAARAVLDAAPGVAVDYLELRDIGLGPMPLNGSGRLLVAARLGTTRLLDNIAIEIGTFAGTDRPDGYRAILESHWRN

SMILES | inhibition
COc1ccc(NC(=O)CSc2nnc(-c3ccncc3)n2CC2CCCO2)c(OC)c1 (stereo not given) | 4% (inactive)
COCCNC(=O)c1ccc2c(c1)nc(C)n2-c1cccc(F)c1 | 9% (inactive)
Cc1nnc(SCC(=O)Nc2ccc3c4c(cccc24)CC3)n1C | 0% (inactive)
Nc1ccc2[nH]ncc2c1 | 0% (inactive)
CCOC(=O)CNC(=O)Cn1cnc2c(nnn2-c2cccc(Cl)c2)c1=O | 0% (inactive)
CCOCCCNc1ncnc2c1[nH]c1ccccc12 | 0% (inactive)
Cc1c(C(=O)Nc2nnc(C(F)(F)F)s2)oc2ccccc12 | 5% (inactive)
CCc1nc2sc3c(c2c(=O)o1)CCCC3 | 0% (inactive)
O=C(C1=C(O)C(=O)N(c2ncccn2)C1c1cccc(Cl)c1)c1ccco1 (stereo not given) | 0% (inactive)
CCC(NC(=O)Nc1cc(OC)c(OC)c(OC)c1)(C(F)(F)F)C(F)(F)F | 3% (inactive)
CC1Cc2ccccc2N1C(=O)c1cccnc1 (stereo not given) | 0% (inactive)
OC(CN1CCN(c2ccccc2)CC1)c1ccc2c(c1)CCN2 (stereo not given) | 0% (inactive)
Cc1nc(NC(=O)C23CCC(C)(C(=O)O2)C3(C)C)sc1C (stereo not given) | 0% (inactive)
Cc1cc(C)c(C#N)c(SCC(=O)Nc2ccc(S(=O)(=O)Nc3onc(C)c3C)cc2)n1 | 0% (inactive)
O=C(NCCCN1CCCC1=O)C1CCN(S(=O)(=O)N2CCOCC2)CC1 | 0% (inactive)
Cc1cc(C(F)(F)F)nn1Cc1ccc(C(=O)NCc2ccco2)o1 | 0% (inactive)
Nn1c(CSc2nc3ccccc3o2)nnc1CSc1nc2ccccc2o1 | 0% (inactive)
CN(c1ccccc1C(N)=O)S(=O)(=O)c1ccccc1 | 10% (inactive)
COc1ccc(OCCCC(=O)Nc2nncs2)cc1 | 0% (inactive)
CCOc1ccc(NC(=O)CN(C)CC(=O)NC2CCCc3ccccc32)cc1OCC (stereo not given) | 7% (inactive)

SMILES | inhibition
O=C(NCc1ccc(F)cc1)c1cc(-c2ccco2)on1 | 6% (inactive)
Cc1[nH]nc(-c2ccc(O)c(C)c2O)c1-c1cnn(-c2ccccc2)c1 | 0% (inactive)
CCCCCn1c(=O)[nH]c2cc(C(=O)NCCCN3CCCCC3)ccc2c1=O | 3% (inactive)
CCOC(=O)c1cccc(NC(=O)CSc2nnc(C3CCCCC3)n2C)c1 | 2% (inactive)
CCCC(=O)Nc1ccc(OCC(=O)OC)cc1 | 5% (inactive)
O=C(CCNC(=O)Cn1ccc2ccccc2c1=O)NCCN1CCc2ccccc2C1 | 3% (inactive)
COc1cccc2cc(C(=O)C3=C(O)C(=O)N(CCCN4CCOCC4)C3c3ccncc3)oc12 (stereo not given) | 0% (inactive)
CCCCOc1ccc(-c2nnn(CC(=O)NCc3ccco3)n2)cc1 | 0% (inactive)
CCN(CC)CCN1C(=O)Cn2c(C)c(C)c3cccc1c32 | 1% (inactive)
C=CCc1c(C)nc(SC)nc1Nc1ccc(C(=O)O)cc1 | 6% (inactive)
COc1cc2c(cc1OC)CN(Cc1nc3ccsc3c(=O)[nH]1)CC2 | 6% (inactive)
COCCn1cc(C(=O)NCCCN2CCC(C)CC2)c2c3ccccc3n(C)c2c1=O | 2% (inactive)
Cc1ccc(Cn2nnc3c(=O)[nH]c(C4CCN(S(=O)(=O)c5ccc(F)cc5)CC4)nc32)cc1 | 3% (inactive)
O=C1NC(c2ccccc2)(C(F)(F)F)SC2=CCCCCN12 (stereo not given) | 0% (inactive)
COc1ccc(CCN2C(=O)C3C4C=CC(C4)C3C2=O)cc1OC (stereo not given) | 0% (inactive)
CCOC(=O)c1oc2ccccc2c1NC(=O)COC | 0% (inactive)
CCOC(=O)c1[nH]c2ccc(Br)cc2c1NC(=O)CNC | 4% (inactive)
N#Cc1c(N)nc2c(c1-c1ccncc1)CCCCC2 | 8% (inactive)
COC(=O)CCN1CCC(C(N)=O)CC1 | 1% (inactive)
CC1(C)Cc2c(c(=S)nc(-c3ccccc3)n2CCO)CO1 | 9% (inactive)
